Data published in PubChem BioAssay AID504832 (National Center for Advancing Translational Sciences (NCATS), 2011).
In all, about 310,000 compounds went through this assay and about 18,000 (5.8%) were called active. About 22% were inconclusive and are not listed. The list comes from a sample in which actives are over-represented; it also holds similar structures and randomly drawn compounds. Entries that show only a call come without a potency. Unmarked numbers belong to inactive results. Calls follow the shape of the dose curve; as a rule, active = well fitted inhibition curve with a large enough effect; inconclusive = small, poorly fitted or top-dose-only effect, or another doubt; inactive = no such curve, though single readings can be large or run the other way.

Assay: Primary qHTS for delayed death inhibitors of the malarial parasite plastid, 48 hour incubation
Conditions: P. falciparum luciferase growth in erythrocytes; series mostly up to 28.7 µM
Method in brief: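 In quantitative HTS format, infected erythrocytes bearing luciferase-reporter parasites were treated for a single generation at 37 C. Luminescence after adding detection reagent served as the growth measure.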
Potency is read from the fitted curve at half-maximal effect.

| Compound | Potency | activity change, negative = inhibition |
| --- | --- | --- |
| CCCCCCCCCc1ccc(OCCOCCOCCOCCOCCOCCOCCOCCOCCO)cc1 | 8.49 µM (active) |  |
| C[C@]12CC[C@@H]3c4ccc(O)cc4C[C@@H](CCCCCCCCCS(=O)CCCC(F)(F)C(F)(F)F)C3[C@@H]1CC[C@@H]2O (stereo not given in full) | 9.53 µM (active) |  |
| CN(Cc1ccccc1)C(=O)CCc1ccccc1 | inactive |  |
| Cn1cccc1C(=O)N1CCc2ccccc2C1 | inactive |  |
| Cc1ccccc1NC(=O)N1CCCC1C(=O)NCc1ccccc1 (stereo not given) | inactive |  |
| Cc1cc(/C=N/NC(=O)c2cccnc2)c(C)n1CC(C)C | inactive |  |
| COc1ccc(NC(=O)CN(C)C(=O)c2ccc(NC3CC3)c([N+](=O)[O-])c2)cc1 | inactive |  |
| COc1ccc(N(CC(=O)N2CCOCC2)S(=O)(=O)c2ccccc2)cc1Cl | inactive |  |
| CCC(c1nnnn1Cc1ccco1)N(Cc1cc2cc(OC)ccc2[nH]c1=O)C1CCCCC1 (stereo not given) | 11.7 µM (active) |  |
| CN1CCN(C(=O)CCc2ncc(C(F)(F)F)cc2Cl)CC1 | inactive |  |
| C=C1c2c(Cl)ccc(O)c2C(O)=C2C(=O)[C@]3(O)C(O)=C(C(N)=O)C(=O)[C@@H](N(C)C)[C@@H]3[C@@H](O)C12 (stereo not given in full) | 2.33 µM (active) |  |
| CCc1cc(C(=O)c2ccc(OC)cc2)c(NC(=O)CN2CCN(C)CC2)s1 | 5.22 µM (active) |  |
| CC(C)CC(=O)Nc1ccc(Cc2ccncc2)cc1 | inactive |  |
| Cc1ccc(C(=O)c2ccc(N3CCN(C)CC3)c([N+](=O)[O-])c2)cc1 | inactive |  |
| CCOc1ccc(OCc2ccc(C(=O)N(C)c3ccccc3)o2)cc1 | inactive |  |
| O=C1CCC(C(=O)N2CCCCO2)CN1Cc1cccc(C(F)(F)F)c1 (stereo not given) | inactive |  |
| O=C(CCc1ccccc1)Nc1ccnn1C1CCN(Cc2ccc(OCCO)cc2)CC1 | inactive |  |
| S=C(NCc1ccc(Cl)cc1)NC1CCCCC1 | inactive |  |
| CCOc1ccc(/C=N/NC(N)=S)cc1 | inactive |  |
| CC1CN(C(=S)Nc2ccc(S(N)(=O)=O)cc2)CC(C)O1 (stereo not given) | inactive |  |
| Cc1c(C)c(C)c(S(=O)(=O)N2CCC3(CC2)OCCO3)c(C)c1C | inactive |  |
| COc1ccc(C(CCN(Cc2ccc(OC)c(OC)c2)C(=O)CCl)c2ccccc2)cc1 (stereo not given) | 2.94 µM (active) |  |
| O=C(NCc1ccncc1)C1CCCN(S(=O)(=O)c2ccc(Br)cc2)C1 (stereo not given) | inactive |  |
| CC1CCN(C(=O)c2ccccc2NC(=O)Cc2ccccc2)CC1 | inactive |  |
| CCc1ccc(NC(=O)CN2CCC(C(=O)c3ccc(OC)cc3)CC2)cc1 | inactive |  |
| O=C(CN1C(=O)CC(c2ccccc2)S(=O)(=O)c2ccccc21)NC1CCCC1 (stereo not given) | inactive |  |
| Cc1ccc(NC(=O)Cn2nnc(C(=O)NCc3ccco3)c2N)c(C)c1 | inactive |  |

| Compound | Potency | activity change, negative = inhibition |
| --- | --- | --- |
| COc1cccc(NC(=O)N2CCCC2C(=O)NC2CCCCC2)c1 (stereo not given) | inactive |  |
| CC(=O)N(C)c1ccc(NC(=O)Nc2cccc3ccccc23)cc1 | inactive |  |
| COc1ccc(-c2cc3ncccc3cn2)cc1 | inactive |  |
| Cc1n[nH]c(=O)c2c(NC(=O)CSc3cc(Cl)ccc3Cl)oc(C)c12 | inactive |  |
| CCc1ccc(NC(=O)N[C@H](C(=O)O)C(C)CC)cc1 (stereo not given in full) | inactive |  |
| COc1cc2c(C(=O)N(C)c3cc(Cl)ccc3OC)cn(C)c(=O)c2cc1OC | inactive |  |
| COCCN1C(=O)N(c2ccc(Cl)cc2)C(=O)C1CC(=O)Nc1cc(OC)cc(OC)c1 (stereo not given) | inactive |  |
| CCC(C)(NC(=O)c1ccccn1)C(=O)NC1CCCCC1 (stereo not given) | inactive |  |
| Cc1ccc(S(=O)(=O)N2CCCCC2)cc1C(=O)N(C)CC(=O)Nc1cccc(F)c1 | inactive |  |
| Cc1ccc2nc3n(c(=O)c2c1)CCC3 | inactive |  |
| O=Cc1cn(Cc2ccc(F)cc2Cl)c2ccccc12 | inactive |  |
| Cc1cccc(C(=O)Nc2ccc(C(=O)N/N=C/c3cccc(C)n3)cc2)c1 | inactive |  |
| COc1cccc(CNS(=O)(=O)c2ccc3c(c2)N(C(C)=O)CCS3)c1 | inactive |  |
| CNC(=O)c1sc(Nc2ccc(OCc3ccccc3)cc2)nc1C | inactive |  |
| Cc1cccc(N2CCN(c3ccc(NC(=O)/C=C\C(=O)O)cc3)CC2)c1 | 8.28 µM (active) |  |
| CCOC(=O)N1CCN(C(=O)C(=O)Nc2sc3c(c2C#N)CC(C)(C)OC3)CC1 | inactive |  |
| Cc1sc(NC(=O)c2ccc3ncsc3c2)c(C(N)=O)c1C | inactive |  |
| COc1cc(S(=O)(=O)N2CCN=C2c2ccccc2)ccc1Cl | inactive |  |
| O=C(NCc1ccncc1)NC12CC3CC(CC(C3)C1)C2 | inactive |  |
| O=C(Nc1ccccc1-c1nc2ccccc2[nH]c1=O)c1cccs1 | inactive |  |
| CCCCN1C(=O)C(=O)N(CC(=O)Nc2cccc(C(C)=O)c2)C1=O | inactive |  |
| Cc1cc(C(=O)COc2ccccc2Cl)c(C)n1C1CC1 | inactive |  |
| CCn1nc(C)c(NC(=O)/C=C/c2ccc(OC)c(COc3ccc(Br)cc3)c2)c1C | 8.28 µM (active) |  |
| COc1ccc(CNC(=O)C2CCN(C(=O)c3ccco3)CC2)cc1 | inactive |  |
| CN(CC(=O)NCc1ccc2c(c1)OCO2)CC(=O)Nc1ccc(F)c(F)c1F | inactive |  |
| COc1ccccc1CNC(=O)COC(=O)CNS(=O)(=O)c1ccc(NC(C)=O)cc1 | inactive |  |
| Cc1ccc(C2Nc3cccc4cccc(c34)N2)cc1 | inactive |  |

| Compound | Potency | activity change, negative = inhibition |
| --- | --- | --- |
| Cc1ccc(/C=N/NC(=O)c2cc3ccccc3cc2O)o1 | 0.586 µM (active) |  |
| Cc1cccc(OCC(=O)NCCCNC(=O)c2ccccn2)c1 | inactive |  |
| O=C(O)CSc1c2c(nc3cc(C(=O)Nc4cccc(C(F)(F)F)c4)ccc13)CCCC2 | inactive |  |
| COc1ccc(C2/C(=C(/O)c3ccc4c(c3)CC(C)O4)C(=O)C(=O)N2Cc2ccncc2)cc1 (stereo not given) | inactive |  |
| CSCCC(NC(=O)c1ccco1)C(=O)Nc1cc(C)ccn1 (stereo not given) | inactive |  |
| COCCCN1C(=O)c2ccc(C(=O)OCC(=O)NCc3ccccc3OC)cc2C1=O | inactive |  |
| CC1CC2=C(CC1/C=N/NC(N)=S)C(C)(C)CCC2 (stereo not given) | 13.1 µM (active) |  |
| COc1ccc(NC(=O)c2cc([N+](=O)[O-])ccc2NC(=O)CNC2CCCCC2C)c(OC)c1 (stereo not given) | 6.57 µM (active) |  |
| CCc1cc(C(N)=O)c(NC(=O)c2ccc(OC)cc2)s1 | inactive |  |
| COc1ccc(OC)c(NC(=O)c2ccc3c(c2)C(=O)N(c2ccc(OC(C)=O)cc2)C3=O)c1 |  | 0.907% [at 0.00184 µM] |
| Cc1nnc(SCC(=O)Nc2ccc(S(=O)(=O)Nc3ccc(Cl)nn3)cc2)s1 | inactive |  |
| O=C(N/N=C/c1sc(N2CCCCC2)nc1-c1cccs1)c1cccnc1 | 3.29 µM (active) |  |
| Cc1cccc(N2CCN(C(=O)c3ccccc3NC(=O)C3CCCCC3C(=O)O)CC2)c1 (stereo not given) | inactive |  |
| CCc1ccc(NC(=O)Nc2ccncc2)cc1 | 13.1 µM (active) |  |
| N/C(=N/O)c1cccn1Cc1ccccc1[N+](=O)[O-] | inactive |  |
| N#Cc1ccc(C(=O)OCC(=O)NC(=O)NC2CCCCC2)cc1 | inactive |  |
| CCCOC1CCCN(C(=O)c2cc(COc3cncc(Cl)c3)on2)C1 (stereo not given) | inactive |  |
| CCN(CC(=O)Nc1c(F)cccc1F)C(=O)C1CCC1 | inactive |  |
| Cc1ccc(C(=O)N/C(=C\c2cn(C)c3ccccc23)C(=O)N2CCN(C)CC2)cc1 | inactive |  |
| COc1ccc2[nH]c(=O)c(C3c4cc(OC)c(OC)cc4CCN3C(=O)c3ccco3)cc2c1 (stereo not given) | 13.1 µM (active) |  |
| CC(C(=O)N1CCN(c2ccccc2F)CC1)c1ccc([N+](=O)[O-])cc1 (stereo not given) | inactive |  |
| CC1=CC(=Cc2sc3ccccc3[n+]2C)C=C(C)O1 | 0.928 µM (active) |  |
| OCCN1CCN(c2nnc(-c3ccccc3)c3ccccc23)CC1 | inactive |  |
| COc1ccccc1C(=O)NCCC(=O)NC1=NCCS1 | inactive |  |
| CCCCN(CC(=O)Nc1cccc(S(=O)(=O)N2CCCC2)c1)Cc1nc2ccccc2c(=O)[nH]1 | 3.7 µM (active) |  |
| S=C(NCc1ccc(Cl)cc1)NC12CC3CC(CC(C3)C1)C2 | 11.7 µM (active) |  |
| Cc1ccc(-c2noc(CNC(=O)c3ccoc3C)n2)cc1 | inactive |  |

| Compound | Potency | activity change, negative = inhibition |
| --- | --- | --- |
| CSc1ncc(C(=O)Nc2ccc(C)cc2C)c(C)n1 | inactive |  |
| COc1ccc(S(=O)(=O)NNC(=O)Nc2ccc(C)cc2)c(OC)c1 | inactive |  |
| Clc1ccc(C2=CSC3=Nc4cccc5cccc(c45)N23)cc1 | 1.85 µM (active) |  |
| COc1ccc(/C=C/C(=O)Nc2cccnc2)cc1OC | inactive |  |
| COc1cccc(OCc2nnc3n2N=C(c2ccccc2)C(CC(=O)O)S3)c1 (stereo not given) | inactive |  |
| C/C(N)=C(/C#N)C(=O)COC(=O)C1=NN(c2ccccc2)C(=O)CC1 | inactive |  |
| CCOc1ccc(NC(=O)NNC(=O)c2ccc(Cl)cc2Cl)cc1 | inactive |  |
| CCN(CC)CCOC(=O)c1ccc(NC(=O)CNC(=O)c2ccccc2)cc1 | inactive |  |
| COc1ccc(C(=O)N2CCCCC2C(=O)Nc2ccc(-n3nc(C)cc3C)cc2)o1 (stereo not given) | inactive |  |
| Cn1cncc1COC(=O)c1ccc(Cl)cc1 | inactive |  |
| CN1CCN(S(=O)(=O)c2ccc(N3CCN(c4ccccc4O)CC3)c([N+](=O)[O-])c2)CC1 | 11.7 µM (active) |  |
| CN1CCN(c2ccc(NC(=O)c3ccccc3)cc2)CC1 |  | -20.4% [at 0.00184 µM] |
| CC(C)CC(O)C1CCN(C(=O)CCc2nnc(-c3ccc4c(c3)OCO4)o2)CC1 (stereo not given) | inactive |  |
| Cc1cccc(NC(=O)CSc2nnc(-c3ccco3)o2)c1 | inactive |  |
| O=C(Nc1ccncc1)Nc1ccc(F)cc1 | 6.57 µM (active) |  |
| CN1CCN(c2ccc(S(=O)(=O)Nc3ccccc3)cc2[N+](=O)[O-])CC1 | inactive |  |
| Cc1cc(NS(=O)(=O)c2ccc(NC(=O)C(C)Oc3cccc(C)c3C)cc2)nc(C)n1 (stereo not given) | inactive |  |
| COc1ccc(/C=N/OCc2ccccc2C#N)c(OC)c1 | inactive |  |
| COc1ccccc1N1CCN(/N=C/c2ccc(O)cc2O)CC1 | inactive |  |
| CC1CCN(C(=O)Cn2cc(C(=O)c3ccco3)c3ccccc32)CC1 | 9.28 µM (active) |  |
| CC(C)n1c(=O)[nH]c2cc(C(=O)Nc3ccccc3)ccc21 | inactive |  |
| COc1cc(OC)cc(C(=O)NCCSCc2ccc(Cl)cc2)c1 | inactive |  |
| O=C(Nc1cccc(Cl)c1)OCc1ccccn1 | inactive |  |
| O=C(NNC(=O)C1CCCC1)c1ccc(F)cc1 | inactive |  |
